The list is not random: actives were taken first. Their share in the collection is about 4.6%.
UCHL1 inh = inhibitors of human UCHL1 deubiquitinase; purified UCHL1, Ub-rhodamine cleavage fluorescence; inhibition, % at 20 µM; 47,000 tested, 0.2% active
USP7 block = inhibitors of human USP7 deubiquitinase; purified USP7, Ub-rhodamine cleavage fluorescence; 47,000 tested, 0.3% active; AID 1645854; inhibition, % at 20 µM
USP8 inh = inhibitors of human USP8 deubiquitinase; purified USP8, Ub-rhodamine cleavage fluorescence, 30 min; inhibition, % at 20 µM; 47,000 tested, 4.2% active
USP10 inh = inhibitors of human USP10 deubiquitinase | Q14694 | purified USP10, Ub-rhodamine fluorescence, 60 min | inhibition, % at 20 µM | 47,000 tested, 1.1% active | AID 1645856
Target sequence (Q14694 whole entry, looked up): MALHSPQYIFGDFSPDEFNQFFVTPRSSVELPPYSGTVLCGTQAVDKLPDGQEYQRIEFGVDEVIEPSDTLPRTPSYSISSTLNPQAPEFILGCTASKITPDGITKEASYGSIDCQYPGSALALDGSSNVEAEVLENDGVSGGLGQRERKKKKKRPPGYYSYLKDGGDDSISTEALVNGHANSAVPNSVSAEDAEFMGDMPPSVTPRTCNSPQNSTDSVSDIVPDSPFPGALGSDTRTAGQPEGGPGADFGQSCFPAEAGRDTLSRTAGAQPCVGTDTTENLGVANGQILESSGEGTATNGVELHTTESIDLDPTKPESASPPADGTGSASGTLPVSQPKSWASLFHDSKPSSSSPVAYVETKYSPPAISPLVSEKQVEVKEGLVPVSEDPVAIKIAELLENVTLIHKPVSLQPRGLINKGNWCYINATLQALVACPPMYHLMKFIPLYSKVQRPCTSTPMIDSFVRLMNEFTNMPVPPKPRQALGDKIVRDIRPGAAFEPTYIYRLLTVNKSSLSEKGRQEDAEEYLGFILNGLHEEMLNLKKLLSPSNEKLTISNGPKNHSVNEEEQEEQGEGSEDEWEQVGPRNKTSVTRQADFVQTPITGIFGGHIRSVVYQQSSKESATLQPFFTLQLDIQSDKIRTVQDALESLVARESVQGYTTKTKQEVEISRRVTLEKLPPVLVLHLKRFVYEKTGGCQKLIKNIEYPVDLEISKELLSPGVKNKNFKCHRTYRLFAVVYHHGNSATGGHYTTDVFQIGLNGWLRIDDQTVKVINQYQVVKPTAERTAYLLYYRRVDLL
Each line names hits and unclear results; the compound was inactive in the other large screens. Rule as the data show it: active = inhibition above about 30%; inactive = the rest.

Cc1c(C(=O)OCC(=O)Nc2ccc3c(c2)OCO3)oc2ccc(Br)cc12	USP10 inh 34.8
O=C(OCc1nc2ccc([N+](=O)[O-])cc2[nH]1)c1cccc(S(=O)(=O)N2CCc3ccccc32)c1	none
CN1[C@@H](CCC(=O)N2CCC(O)CC2)CNC(=O)[C@@H]2[C@H]1CCN2Cc1ccc(C(F)(F)F)cc1	USP8 inh 32
Cc1cc(-c2ccc(C)c(S(=O)(=O)Nc3ccc(-c4ccno4)cc3)c2)on1	none
CCc1cc(=O)n(CC(=O)Nc2ccc3c(c2)OCCO3)c2c1c(C)nn2-c1ccc(C)cc1	USP8 inh 43.6
COCCNc1nnc(-c2nnc(C3CC3)o2)c2ccccc12	none
COC(=O)c1cc2c(ccn2-c2ccc(F)cc2)n1Cc1cccc2ccccc12	none
COc1ccc(-c2nc(SCC(=O)Oc3c(C)cccc3C)n3[nH]c(=O)cc3n2)cc1	USP8 inh 83.4, USP10 inh 45.7
CC1(c2ccc(F)cc2)NC(=O)N(CC(=O)NCc2ccccc2)C1=O (stereo not given)	none
CN(C)c1ccc(NC(=O)COC(=O)C2(c3ccc(F)cc3)CCCC2)cc1	USP8 inh 71.5
Cc1ccccc1NC(=O)CSC1=NC2(CCCCC2)Nc2ccccc21	USP8 inh 37.5
COc1ccc(C2NC(=O)NC(C)=C2C(=O)OC2CCCC2)cc1OC (stereo not given)	USP8 inh 34.7
COc1cccc(-c2nc(C(N)=O)c3[nH]c(=O)n(-c4ccc5c(c4)OCO5)c3n2)c1O	USP8 inh 31.4
O=C(c1ccc(F)cc1)[C@@H]1[C@H](C(=O)Nc2ccc(Cl)cc2)N2c3ccccc3C=CC2[C@@]12C(=O)Nc1ccccc12 (stereo not given in full)	none
O=C(c1cccc(C(F)(F)F)c1)N1CCSc2ccc(Cl)cc21	none
O=C(NCCC1=CCCCC1)c1cc2c(s1)CS(=O)(=O)C2	none
COC(=O)c1cc2c(ccn2-c2ccc(F)cc2)n1CC(=O)N(C1CCCCC1)C1CCCCC1	none
Cn1c(=O)c2c(nc(CN3CCc4ccccc4C3)n2CC(=O)c2ccccc2)n(C)c1=O	USP8 inh 36.0
N#Cc1ccccc1S(=O)(=O)N1CCc2sccc2C1	none
COc1cc2nc(CN3CCOCC3)n(CCCOc3ccccc3)c(=O)c2cc1OC	none
Cc1cnnn1-c1ccc(C(=O)Nc2ccc(Cl)cc2Cl)cc1	USP8 inh 59.1
O=S(=O)(c1ccccc1C(F)(F)F)N1CCCC(c2nnc(C(F)(F)F)o2)C1 (stereo not given)	none
COc1ccc(OC)c(NC(=O)Cn2cnc3c(c(C)c(C)n3-c3ccccc3)c2=O)c1	USP8 inh 31.7
CN1[C@@H](CCC(=O)N2CCCC2)CNC(=O)[C@@H]2[C@H]1CCN2Cc1ccccc1	none
O=C(CCCn1c(=O)c2ccccc2n(CC(=O)N2CCN(c3ccccc3)CC2)c1=O)NCc1ccco1	USP8 inh 35.8
Cc1ccc2nc(N3CCc4ccccc4C3)c3nncn3c2c1	USP8 inh 44.7
CN1[C@@H](CCC(=O)N2CCN(c3ccccn3)CC2)CNC(=O)[C@@H]2[C@H]1CCN2C1CCCCC1	USP8 inh 39
CSc1ccccc1NC(=O)CCCn1nc([N+](=O)[O-])cc1C	none
CCOc1c(OC)cccc1C1CN2C(=O)CN(C3CC3)C(=O)[C@]2(C)c2[nH]c3ccccc3c21 (stereo not given in full)	none
Cc1nc(N2CCN(c3ccc(Cl)cc3)CC2)c2oc3ccccc3c2n1	USP8 inh 63
COc1cc(N2CC[C@@H]3[C@@H]2CCN3C(=O)NC2CCCC2)ncn1	none
Cc1cc(C)c(S(=O)(=O)N2CCN=C2N2CCCCC2)cc1C	none
OC(c1ccccn1)c1c[nH]c2ccccc12 (stereo not given)	none
COc1ccc(Cl)cc1NC(=O)C1[C@@H]2C(=O)N(Cc3ccc4c(c3)OCO4)C(=O)[C@@H]2[C@H]2c3ccccc3C=CN12 (stereo not given in full)	USP8 inh 72.0
COc1ccc(S(=O)(=O)N2CCOCC2)cc1NC(=O)C1Cc2ccccc2CN1C(=O)c1ccco1 (stereo not given)	USP8 inh 49.1
O=C(/C=C/c1ccc(Br)cc1)Nc1cnc2ccccc2c1	USP8 inh 49.5
O=C(Oc1ccc2c(c1)OCO2)C(c1ccccc1)c1ccccc1	USP8 inh 31.3
CC(=O)N1CCc2cc(Br)cc(S(=O)(=O)NCc3ccccc3Cl)c21	none
COC(=O)c1cc2c(ccn2-c2ccc(F)cc2)n1C	USP8 inh 36.5
Cc1ccc(-c2cc(NC(=O)C(C)C)c(=O)n(CC(=O)Nc3ccc(Cl)cc3)n2)cc1	none
Cc1nc2ccc(NC(=O)COc3ccccc3[N+](=O)[O-])cc2s1	USP8 inh 43.8
O=c1[nH]c(=O)c2c(-c3ccc(-c4ccccc4)cc3)ccnc2[nH]1	USP8 inh 75.9
CC(=O)C1=C(O)[C@]2(O)C(=O)c3c(c(C)c4ccc(C)c(O)c4c3O)C[C@H]2[C@@H](N)C1=O	UCHL1 inh 65.6, USP7 block 58.1
COc1ccc(C)cc1NC(=O)C1CC(=O)Nc2nc(SCc3ccccc3)nn21 (stereo not given)	USP10 inh 33.9
COC(=O)c1ccc(N2CCN(C(C)=O)CC2)c(NC(=O)COc2ccc([N+](=O)[O-])cc2)c1	USP8 inh 79.7, USP10 inh 42.6
Cc1cc2c(cc1C)NC(CC(=O)Nc1ccc(O)cc1)C(=O)N2 (stereo not given)	USP8 inh 81.3
CSC1SCC2C(=O)N(C)C(C(C)C(C)C)C(=O)OCC(NC(=O)c3cnc4ccccc4n3)C(=O)NC(C)C(=O)N(C)C1C(=O)N(C)C(C(C)C(C)C)C(=O)OCC(NC(=O)c1cnc3ccccc3n1)C(=O)NC(C)C(=O)N2C (stereo not given)	USP10 inh 37.8
COc1ccc(-c2cn3ccc4cc(OC)c(OC)cc4c3c2-c2ccc(OC)c(OC)c2)cc1	USP8 inh 31
O=C(Nc1cccnc1)C1c2ccccc2C(=O)N(Cc2ccccc2)C12CCCC2 (stereo not given)	none
O=C(Nc1cccnc1)C1c2ccccc2C(=O)N(c2ccccc2)C12CCCCC2 (stereo not given)	USP8 inh 49.0, USP10 inh 30.7
O=C(/C=C/c1ccc2c(c1)OCO2)N1CCCc2ccccc21	none
O=C(CSc1nc2ccccc2[nH]1)c1ccccc1F	none
CC(O)CNc1nc2c(c(=O)[nH]c(=O)n2C)n1CCCOc1ccccc1 (stereo not given)	none
CCOc1cc2c(cc1OCC)C(c1ccc(Cl)cc1)N(c1ccc(C(=O)O)cc1)C(=O)C2 (stereo not given)	none
COc1cc2ccccc2cc1C(=O)Nc1ccccc1-c1nc2ccccc2[nH]1	none
O=C(CCCc1nnc2c(=O)n(-c3cccc(F)c3)ccn12)Nc1ccccc1	USP8 inh 46.7
O=C(CCCn1c(=O)c2cc(Cl)ccc2n(CC(=O)Nc2cccc(F)c2)c1=O)NCc1ccco1	USP8 inh 30.3
COc1ccc(C)cc1NCC(=O)Nc1ncc(Cl)c(C)c1Cl	USP8 inh 36.3
C=C1CC[C@H]2[C@@](C)(COC(C)=O)CCC[C@]2(C)[C@H]1CC/C(C)=C/COC(C)=O	none
Cc1cnc(C(=O)N2Cc3ccnn3CC(COCC3CC3)C2)cn1 (stereo not given)	none
Cc1cc(C)nc(NC(=O)c2ccco2)n1	none
C=C[C@]1(C)CC[C@]2(C)[C@@H](C1)[C@@H](O)C[C@H]1[C@]3(C)CCC[C@@]12OC3=O	USP10 inh 38.0
O=C(c1cccnc1)N1CCC2(CC1)CC1(CO2)Nc2ccccc2-n2cccc21 (stereo not given)	USP8 inh 92.9
C=C1CCC2C(C)(CCC=C(C)C)C(OC(C)=O)CCC2(C)C1Cc1c(O)c(C)c(C)oc1=O (stereo not given)	USP10 inh 31.9
COc1cc(OC)cc(-n2c(=O)c3sccc3n(CC(=O)Nc3ccc(C)cc3)c2=O)c1	none
COc1cc(OCC(=O)NC(C)C)cc2c1C(=O)O[C@@H](C)CCCC(=O)CCCCC2	none
COc1ccc(-c2cc(-c3nnc(COC(=O)c4cccc([N+](=O)[O-])c4C)o3)c3ccccc3n2)cc1OC	USP8 inh 68.1

Source: PubChem
